Source: PubChem BioAssay (National Center for Advancing Translational Sciences (NCATS))
Prx2 Sm inh = Schistosoma Mansoni Peroxiredoxins (Prx2) | Schistosoma mansoni peroxiredoxin 2 (Prx2) | S. mansoni Prx2 activity coupled to TGR/GSH (TGR is thioredoxin glutathione reductase), NADPH fluorescence loss, qHTS | Potency, µM | actives 0.07% (n = 65,000) | AID 448, 2006
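Prx2 inhibition was measured as reduced NADPH consumption when electrons flowed from NADPH through TGR and glutathione to Prx2 and H2O2. Plates were read kinetically over 8 min; enzyme reagents were held at 4 deg C during dispensing.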
AmpC nodet inh = Promiscuous and Specific Inhibitors of AmpC Beta-Lactamase (assay without detergent); Potency, µM (series often up to 28.7 µM), inactives show at the top dose activity change, negative = inhibition; actives 1.8% (n = 71,000); AmpC nitrocefin hydrolysis, absorbance 480 nm, no detergent; note: % of control where 0% means no effect
Target sequence (P00811 whole entry, looked up): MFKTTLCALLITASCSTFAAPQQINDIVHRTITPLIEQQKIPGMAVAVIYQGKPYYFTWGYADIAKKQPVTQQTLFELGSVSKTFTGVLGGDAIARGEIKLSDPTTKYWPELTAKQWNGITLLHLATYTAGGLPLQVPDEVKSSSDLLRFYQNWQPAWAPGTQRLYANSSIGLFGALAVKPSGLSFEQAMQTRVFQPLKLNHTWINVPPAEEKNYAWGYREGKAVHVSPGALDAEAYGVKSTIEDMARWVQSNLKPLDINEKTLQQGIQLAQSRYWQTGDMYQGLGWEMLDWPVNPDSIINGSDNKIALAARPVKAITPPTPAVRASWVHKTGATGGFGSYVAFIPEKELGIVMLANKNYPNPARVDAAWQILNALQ
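AmpC, 20 mM phosphate pH 7.0; 15 min cpd preinc, RT; start with nitrocefin (800 uM stock); A480 kinetic read, 20 s intervals, 4 min. No-enzyme wells = negative control.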
LT uptake inh = qHTS Assay for Anthrax Lethal Toxin Internalization. Cells, anthrax lethal toxin internalization, FRET ratio (460/530). Potency, µM (series often up to 40 µM), for inactives: at the highest dose activity change, negative = inhibition, hits mostly inhibitors. actives 0.67% (n = 70,000). AID 912, 2007; note: % is set by controls: 0 for no effect and ±100 for the full control effect; nearly all actives have a fitted effect of over 50% in size
AmpC inh det = Promiscuous and Specific Inhibitors of AmpC Beta-Lactamase (assay with detergent); P00811; purified AmpC, nitrocefin hydrolysis with detergent; actives 0.09% (n = 71,000); Potency, µM (top dose mostly 28.7 µM), for inactives: top-dose activity change, negative = inhibition; active = well fitted curve in the direction sought with a large enough effect; inconclusive = small, poorly fitted or top-dose-only effect; note: % is set by controls: 0 for no effect and ±100 for the full control effect
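E. coli AmpC (5.3 nM) in 20 mM phosphate pH 7.0 with 0.01% Triton X-100, preincubated 15 min RT with compound; nitrocefin (2 uL of 800 uM stock) hydrolysis followed by 480 nm absorbance every 20 s over 4 min.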
An asterisk follows results filed as active; ? = inconclusive; . = no result shown; ! = repeats disagree; [ ] = another dose, or the depositor's remark. A selection: hits, their analogues and other compounds. The true share with any hit is near 2.4%. Unless noted, calls come from the whole dose curve. Potency is the fitted concentration of half-maximal effect.

SMILES	Prx2 Sm inh	AmpC nodet inh	LT uptake inh	AmpC inh det
CC1=C(C(=O)OCc2ccccc2)C(c2cccnc2)n2ncnc2N1 (configuration not stated)	>57	6.1%	1.8%	-1.7%
CC(=O)c1c(O)c(C)c(O)c2c1OC1=CC(=O)[C@H](C(C)=O)C(=O)[C@]12C	>57	-5.4%	?	-2.6%
Cn1c(-c2cccc(Br)c2)cnc1NCc1cccnc1	>57	12.1%	-9.9%	9.0%
Cc1c(C(=O)Nc2ccncc2)sc2nc(-c3ccccc3)cn12	>57	21.7%	-16.9%	12.0%
O=C(CSc1nnc(Cc2csc(Nc3cccc(Cl)c3)n2)o1)N1CCc2ccccc21	>57	12.6µM*	-26.2%	0.6%
O=C(CN1CC(c2ccccc2)CC1=O)Nc1ccc2c(c1)OCO2 (configuration not stated)	>57	16.8%	-3.0%	8.9%
O=C(CN1CCN(Cc2ccc(F)cc2)C1=O)NCc1cccs1	>57	13.0%	-8.8%	10.6%
CN(CC(=O)Nc1ccc(C#N)cc1)Cc1ccc(Cl)cc1	>57	3.6%	-12.6%	-1.7%
O=c1c2c([nH]c3ccc(Br)cc13)CCCC2	>57	-15.7%	3.4%	-3.4%
CC(=O)Nc1cccc(NC(=O)CSc2nnnn2Cc2ccccc2)c1	>57	-6.3%	-12.0%	-1.4%
CCC/C=C/C1C(=O)C2OC2C2(OCC(CC)(CC)CO2)C1CO (configuration not stated)	.	.	21.4%[8 µM]	.
CCN1CCN(c2ncc(C(=O)Nc3ccccc3C(=O)OC)c3ccccc23)CC1	>57	132.1%	10µM*	-1.0%
Cc1cccc(N2CCN(C(=O)c3cc4c(=O)n(C)c5ccccc5c4n3C)CC2)c1C	>57	3.98µM*[single pt active]	-17.6%	10.6%
CN(C)c1ccc(/C=c2\sc3n(c2=O)CCCN=3)cc1	>57	24.7%	-2.7%	-7.3%
CC(=O)C1=C(C)Nc2ncnn2C1c1cccc(OCc2ccccc2)c1 (configuration not stated)	>57	3.98µM*[single pt active]	6.2%	12.1%
O=C(O)CBr	.	1.2%	?	13.1%
O=c1oc2ccccc2n1Cc1ccccc1Cl	>57	3.98µM*	?	14.3%
CCCCCCC1=Cc2cc(OC)c(OC)cc2C(C2(C(=O)OCC)CCCC2=O)O1 (configuration not stated)	.	.	-19.9%[8 µM]	.
N#Cc1ccc(NC(=O)Nc2ccc(Cl)cc2)cc1	>57	?	3.98µM*	13.2%
COc1cccc(-c2cnc(NCc3cc(Cl)ccc3O)n2C)c1	>57	12.6µM*	?	8.1%
COC(=O)CSc1nc2ccc(NC(=O)CSc3nnnn3Cc3ccccc3)cc2s1	.	?	5.01µM*	-0.3%
CN1C[C@H](C(=O)N[C@]2(C)O[C@@]3(O)[C@H]4CCCN4C(=O)[C@@H](Cc4ccccc4)N3C2=O)C[C@H]2c3cccc4[nH]cc(c34)C[C@@H]21	>57	124.1%	-7.9%	-0.1%
O=C1Cc2c([nH]c3ccc(Br)cc23)-c2ccccc2N1	>57	15.8µM*!	-18.2%	-3.6%
Cn1c(C(=O)N2CCN(c3ncccn3)CC2)cc2c(=O)n(C)c3ccccc3c21	>57	26.6%	-3.9%	16.0%
O=c1oc2ccccc2n1CCc1ccccc1	>57	-11.1%	-4.3%	-1.7%
SMILES	Prx2 Sm inh	AmpC nodet inh	LT uptake inh	AmpC inh det
O=C(CSc1nnc(Cc2ccccc2)o1)N1CCCc2ccccc21	>57	28.0%	3.9%	12.1%
O=C(O)[C@@H](O)[C@@H](O)[C@@H]1[O][Sb][O][C@@H]1CO	0.855*	5.8%[5.75 µM]	-3.5%[8 µM]	-4.7%[5.75 µM]
Nc1ccc2cc3ccccc3cc2c1	.	2.51µM*	?	12.5%
O=C(CSc1nnc(CNc2ccccc2)o1)N1CCc2ccccc21	>57	15.8µM*[single pt active]	0.9%	-0.4%
CN(C)c1ccc(/C=C2/C(=O)Nc3ccccc32)cc1	>57	19.3%	12.6µM*	0.0%
COc1ccc(NC(=O)CN2CC(c3ccccc3)CC2=O)cc1OC (configuration not stated)	>57	3.98µM*[single pt active]	1.4%	13.5%
Cc1cc[c]([Sb]2[O][C@H]([C@H](O)[C@H](O)C(=O)O)[C@@H](CO)[O]2)cc1	>57	-4.7%[5.75 µM]	-2.0%[8 µM]	-1.4%[5.75 µM]
COCc1cc(C)nc(N2CCN(c3ccccc3)CC2)c1C#N	>57	10.4%	10µM*	17.4%
O=C(CN1CC(c2ccccc2)CC1=O)NCc1ccc(F)cc1 (configuration not stated)	>57	3.98µM*[single pt active]	-7.8%	11.2%
Cc1ccc(S(=O)(=O)C2(C(=O)Nc3cccnc3)CC2)cc1	>57	3.98µM*[single pt active]	-8.5%	13.8%
